# Laboratory results published in PubChem BioAssay (NCI).
# The panel holds about 79,000 compounds, 15% with a hit somewhere; the sample as a whole holds those more often. Values without a mark were called inactive. Active and inactive are the calls of the source. Rule as the data show it: active = growth inhibition above about 70%; inactive = the rest.
# Experiments:
# [1] = NCI Yeast Anticancer Drug Screen. Data for the rad52 strain (AID 147);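 also: 0% = growth of vehicle-treated control cultures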; conditions: S. cerevisiae rad52 mutant growth inhibition, hits give high values
# Outline: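 Compounds are applied to a genetically defined yeast strain lacking normal DNA damage repair, and inhibition of growth is expressed relative to cultures given vehicle only.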
# [2] = NCI Yeast Anticancer Drug Screen. Data for the wt1 strain (AID 149);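 also: 0% = growth of vehicle-treated wt1 cultures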; conditions: S. cerevisiae wt1 strain (SPY 50644) growth inhibition, hits give high values
# Outline: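 The wt1 strain was treated with compounds, and growth was compared with vehicle-treated cultures to give inhibition.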
# [3] = NCI Yeast Anticancer Drug Screen. Data for the rad50EPP+ strain (AID 151);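 also: 0% = growth of vehicle-treated control cultures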; conditions: S. cerevisiae rad50 mutant strain, hits give high values
# Outline: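 Compounds were applied to the rad50EPP+ yeast strain, which bears a defined DNA repair alteration, and growth inhibition was determined relative to vehicle-treated cultures.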
# [4] = NCI Yeast Anticancer Drug Screen. Data for the mgt1 strain (AID 153); conditions: S. cerevisiae mgt1 mutant growth inhibition, hits give high values
# Outline: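 Strain: mgt1 yeast, one of a set carrying defined DNA damage repair or cell cycle control alterations. Compound-treated growth compared with vehicle.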
# [5] = NCI Yeast Anticancer Drug Screen. Data for the rad50 strain (AID 155);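 also: 0% = growth of vehicle-only cultures of the same strain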; conditions: S. cerevisiae rad50 strain growth inhibition, hits give high values
# Outline: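 Cells are treated with compound, grown, and their growth is then scored against vehicle-only cultures of the same repair-deficient yeast strain.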
# [6] = NCI Yeast Anticancer Drug Screen. Data for the mec2-1 strain (AID 157); conditions: S. cerevisiae mec2-1 strain, hits give high values
# Outline: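 Strain: mec2-1 (DNA repair/cell cycle alteration). Compound exposure, then growth measured; inhibition expressed relative to vehicle.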
# [7] = NCI Yeast Anticancer Drug Screen. Data for the rad14 strain (AID 159);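 also: 0% = growth of vehicle-treated control cultures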; conditions: S. cerevisiae rad14 strain growth inhibition, hits give high values
# Outline: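 Readout: yeast growth inhibition, referenced to vehicle-only cultures. Strain bears a defined alteration in DNA damage repair.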
# [8] = NCI Yeast Anticancer Drug Screen. Data for the sgs1 mgt1 strain (AID 161);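 also: 0% = growth of cultures given vehicle only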; conditions: S. cerevisiae sgs1 mgt1 strain, hits give high values
# Outline: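 Mutant yeast exposed to compound; growth scored against vehicle-only wells.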
# [9] = NCI Yeast Anticancer Drug Screen. Data for the CLN2oe strain (AID 163);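 also: 0% = growth of vehicle-only control cultures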; conditions: S. cerevisiae CLN2oe strain, hits give high values
# Outline: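 Growth of a genetically modified yeast strain is measured after compound exposure and compared with cultures given vehicle alone.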
# [10] = NCI Yeast Anticancer Drug Screen. Data for the cln2 rad14 strain (AID 165);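 also: 0% = growth equal to vehicle treated cultures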; conditions: S. cerevisiae cln2 rad14 strain, hits give high values
# Outline: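 Compounds are applied to the cln2 rad14 yeast strain, and growth is then compared with that of vehicle-treated cultures to give inhibition.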
# [11] = NCI Yeast Anticancer Drug Screen. Data for the bub3 strain (AID 167); conditions: S. cerevisiae bub3 mutant strain, hits give high values
# Outline: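 Part of a panel of yeast mutants defective in DNA damage repair or cell cycle regulation. Each strain is grown with compound, and inhibition is calculated relative to solvent-treated cultures.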
# [12] = NCI Yeast Anticancer Drug Screen. Data for the wt2 strain (AID 169);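 also: 0% = growth of vehicle-treated yeast cultures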; conditions: S. cerevisiae wt2 strain growth inhibition, hits give high values
# Outline: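 This strain belongs to a panel of yeast strains with defined genetic alterations in DNA damage repair or cell cycle control. Compounds are applied, and growth inhibition is measured against vehicle-treated cultures.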
# [13] = NCI Yeast Anticancer Drug Screen. Data for the mlh1 strain (AID 171);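 also: 0% = growth of vehicle-treated control cultures of the same strain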; conditions: S. cerevisiae mlh1 strain growth inhibition, hits give high values
# Outline: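 Growth of the mutant yeast strain after compound exposure, expressed as inhibition relative to vehicle-only controls.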
# [14] = NCI Yeast Anticancer Drug Screen. Data for the sgs1 strain (AID 173);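 also: 0% = growth of vehicle-only control cultures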; conditions: S. cerevisiae sgs1 mutant, hits give high values
# Outline: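 Growth of a yeast strain bearing a defined genetic alteration is measured after compound treatment. Inhibition is expressed relative to vehicle-only controls.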
# [15] = NCI Yeast Anticancer Drug Screen. Data for the mlh1 rad18 strain (AID 175); conditions: S. cerevisiae mlh1 rad18 strain growth inhibition, hits give high values
# Outline: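 Read-out is yeast growth inhibition, calculated against vehicle-only controls. The compound was applied to a strain engineered with DNA damage repair alterations.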
# [16] = NCI Yeast Anticancer Drug Screen. Data for the rad18 strain (AID 177); conditions: S. cerevisiae rad18 mutant growth inhibition, hits give high values
# Outline: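 Growth of the mutant yeast strain after compound exposure, normalised to vehicle-only cultures.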
# [17] = at 5.0 µM (retest, dose inferred, filed as 0.5)
# [18] = at 50.0 µM (retest, dose inferred, filed as 5.0)
structure (smiles),measurement,setting,value
CCC(=O)OC1CCn2c1nc1c2C(=O)C(C)=C(N2CC2)C1=O (stereo unspecified),growth inhibition,[1]; at 1.2 µM,-5%
same,growth inhibition,[1]; at 3.7 µM,26%
same,growth inhibition,[1]; at 11.0 µM,17%
same,growth inhibition,[1]; at 33.0 µM,41%
same,growth inhibition,[1]; at 100.0 µM,82% (active)
same,growth inhibition,[2]; at 1.2 µM,4%
same,growth inhibition,[2]; at 3.7 µM,-7%
same,growth inhibition,[2]; at 11.0 µM,-11%
same,growth inhibition,[2]; at 33.0 µM,-8%
same,growth inhibition,[2]; at 100.0 µM,2%
same,growth inhibition,[3]; at 1.2 µM,12%
same,growth inhibition,[3]; at 3.7 µM,1%
same,growth inhibition,[3]; at 11.0 µM,-9%
same,growth inhibition,[3]; at 33.0 µM,7%
same,growth inhibition,[3]; at 100.0 µM,25%
same,growth inhibition,[4]; at 1.2 µM,7%
same,growth inhibition,[4]; at 3.7 µM,-7%
same,growth inhibition,[4]; at 11.0 µM,-1%
same,growth inhibition,[4]; at 33.0 µM,6%
same,growth inhibition,[4]; at 100.0 µM,16%
same,growth inhibition,[5]; at 1.2 µM,18%
same,growth inhibition,[5]; at 3.7 µM,-3%
same,growth inhibition,[5]; [17],48%
same,growth inhibition,[5]; at 11.0 µM,18%
same,growth inhibition,[5]; at 33.0 µM,34%
same,growth inhibition,[5]; [18],87% (active)
same,growth inhibition,[5]; at 50.0 µM,55.8%
same,growth inhibition,[5]; at 100.0 µM,78% (active)
same,growth inhibition,[6]; at 1.2 µM,-7%
same,growth inhibition,[6]; at 3.7 µM,-2%
same,growth inhibition,[6]; [17],38%
same,growth inhibition,[6]; at 11.0 µM,6%
same,growth inhibition,[6]; at 33.0 µM,20%
same,growth inhibition,[6]; [18],64%
same,growth inhibition,[6]; at 50.0 µM,70.4% (active)
same,growth inhibition,[6]; at 100.0 µM,64%
same,growth inhibition,[7]; at 1.2 µM,8%
same,growth inhibition,[7]; at 3.7 µM,7%
same,growth inhibition,[7]; at 11.0 µM,14%
same,growth inhibition,[7]; at 33.0 µM,38%
same,growth inhibition,[7]; at 100.0 µM,79% (active)
same,growth inhibition,[8]; [17],20%
same,growth inhibition,[8]; [18],66%
same,growth inhibition,[8]; at 50.0 µM,71.4% (active)
same,growth inhibition,[9]; at 1.2 µM,-41%
same,growth inhibition,[9]; at 3.7 µM,-44%
same,growth inhibition,[9]; at 11.0 µM,-43%
same,growth inhibition,[9]; at 33.0 µM,-39%
same,growth inhibition,[9]; at 100.0 µM,-19%
same,growth inhibition,[10]; [17],14%
same,growth inhibition,[10]; [18],54%
same,growth inhibition,[10]; at 50.0 µM,57.6%
same,growth inhibition,[11]; at 1.2 µM,9%
same,growth inhibition,[11]; at 3.7 µM,-3%
same,growth inhibition,[11]; [17],-24%
same,growth inhibition,[11]; at 11.0 µM,-9%
same,growth inhibition,[11]; at 33.0 µM,-14%
same,growth inhibition,[11]; [18],-11%
same,growth inhibition,[11]; at 50.0 µM,-7.05%
same,growth inhibition,[11]; at 100.0 µM,13%
same,growth inhibition,[12]; at 1.2 µM,-30%
same,growth inhibition,[12]; at 3.7 µM,-35%
same,growth inhibition,[12]; at 11.0 µM,-29%
same,growth inhibition,[12]; at 33.0 µM,-19%
same,growth inhibition,[12]; at 100.0 µM,16%
same,growth inhibition,[13]; at 1.2 µM,5%
same,growth inhibition,[13]; at 3.7 µM,24%
same,growth inhibition,[13]; at 11.0 µM,-11%
same,growth inhibition,[13]; at 33.0 µM,-10%
same,growth inhibition,[13]; at 100.0 µM,24%
same,growth inhibition,[14]; at 1.2 µM,14%
same,growth inhibition,[14]; at 3.7 µM,30%
same,growth inhibition,[14]; at 11.0 µM,37%
same,growth inhibition,[14]; at 33.0 µM,55%
same,growth inhibition,[14]; at 100.0 µM,80% (active)
same,growth inhibition,[15]; [17],45%
same,growth inhibition,[15]; [18],73% (active)
same,growth inhibition,[15]; at 50.0 µM,69%
same,growth inhibition,[16]; at 1.2 µM,60%
same,growth inhibition,[16]; at 3.7 µM,75% (active)
same,growth inhibition,[16]; at 11.0 µM,87% (active)
same,growth inhibition,[16]; at 33.0 µM,90% (active)
same,growth inhibition,[16]; at 100.0 µM,91% (active)
O=[N+]([O-])c1cc(S(=O)(=O)F)ccc1Cl,growth inhibition,[1]; at 1.2 µM,20%
same,growth inhibition,[1]; at 3.7 µM,24%
same,growth inhibition,[1]; at 11.0 µM,49%
same,growth inhibition,[1]; at 33.0 µM,94% (active)
same,growth inhibition,[1]; at 100.0 µM,98% (active)
same,growth inhibition,[2]; at 1.2 µM,27%
same,growth inhibition,[2]; at 3.7 µM,28%
same,growth inhibition,[2]; at 11.0 µM,9%
same,growth inhibition,[2]; at 33.0 µM,93% (active)
same,growth inhibition,[2]; at 100.0 µM,99% (active)
same,growth inhibition,[3]; at 1.2 µM,13%
same,growth inhibition,[3]; at 3.7 µM,20%
same,growth inhibition,[3]; at 11.0 µM,47%
same,growth inhibition,[3]; at 33.0 µM,82% (active)
same,growth inhibition,[3]; at 100.0 µM,99% (active)
same,growth inhibition,[4]; at 1.2 µM,11%
same,growth inhibition,[4]; at 3.7 µM,20%
same,growth inhibition,[4]; at 11.0 µM,18%
same,growth inhibition,[4]; at 33.0 µM,93% (active)
same,growth inhibition,[4]; at 100.0 µM,99% (active)
same,growth inhibition,[5]; at 1.2 µM,18%
same,growth inhibition,[5]; at 3.7 µM,20%
same,growth inhibition,[5]; [17],51%
same,growth inhibition,[5]; at 11.0 µM,38%
same,growth inhibition,[5]; at 33.0 µM,94% (active)
same,growth inhibition,[5]; [18],57%
same,growth inhibition,[5]; at 50.0 µM,92.5% (active)
same,growth inhibition,[5]; at 100.0 µM,100% (active)
same,growth inhibition,[6]; at 1.2 µM,27%
same,growth inhibition,[6]; at 3.7 µM,25%
same,growth inhibition,[6]; [17],50%
same,growth inhibition,[6]; at 11.0 µM,35%
same,growth inhibition,[6]; at 33.0 µM,95% (active)
same,growth inhibition,[6]; [18],62%
same,growth inhibition,[6]; at 50.0 µM,94.5% (active)
same,growth inhibition,[6]; at 100.0 µM,100% (active)
same,growth inhibition,[7]; at 1.2 µM,1%
same,growth inhibition,[7]; at 3.7 µM,-6%
same,growth inhibition,[7]; at 11.0 µM,7%
same,growth inhibition,[7]; at 33.0 µM,94% (active)
same,growth inhibition,[7]; at 100.0 µM,99% (active)
same,growth inhibition,[8]; [17],11%
same,growth inhibition,[8]; [18],100% (active)
same,growth inhibition,[8]; at 50.0 µM,93.4% (active)
same,growth inhibition,[9]; at 1.2 µM,26%
same,growth inhibition,[9]; at 3.7 µM,20%
same,growth inhibition,[9]; at 11.0 µM,39%
same,growth inhibition,[9]; at 33.0 µM,93% (active)
same,growth inhibition,[9]; at 100.0 µM,98% (active)
same,growth inhibition,[10]; [17],27%
same,growth inhibition,[10]; [18],100% (active)
same,growth inhibition,[10]; at 50.0 µM,92.4% (active)
same,growth inhibition,[11]; at 1.2 µM,-10%
same,growth inhibition,[11]; at 3.7 µM,-6%
same,growth inhibition,[11]; [17],39%
same,growth inhibition,[11]; at 11.0 µM,1%
same,growth inhibition,[11]; at 33.0 µM,90% (active)
same,growth inhibition,[11]; [18],99% (active)
same,growth inhibition,[11]; at 50.0 µM,93.2% (active)
same,growth inhibition,[11]; at 100.0 µM,98% (active)
same,growth inhibition,[12]; at 1.2 µM,-11%
same,growth inhibition,[12]; at 3.7 µM,-4%
same,growth inhibition,[12]; at 11.0 µM,17%
same,growth inhibition,[12]; at 33.0 µM,85% (active)
same,growth inhibition,[12]; at 100.0 µM,98% (active)
same,growth inhibition,[13]; at 1.2 µM,15%
same,growth inhibition,[13]; at 3.7 µM,19%
same,growth inhibition,[13]; at 11.0 µM,29%
same,growth inhibition,[13]; at 33.0 µM,95% (active)
same,growth inhibition,[13]; at 100.0 µM,99% (active)
same,growth inhibition,[14]; at 1.2 µM,6%
same,growth inhibition,[14]; at 3.7 µM,13%
same,growth inhibition,[14]; at 11.0 µM,50%
same,growth inhibition,[14]; at 33.0 µM,97% (active)
same,growth inhibition,[14]; at 100.0 µM,98% (active)
same,growth inhibition,[15]; [17],32%
same,growth inhibition,[15]; [18],54%
same,growth inhibition,[15]; at 50.0 µM,92.8% (active)
same,growth inhibition,[16]; at 1.2 µM,4%
same,growth inhibition,[16]; at 3.7 µM,15%
same,growth inhibition,[16]; at 11.0 µM,30%
same,growth inhibition,[16]; at 33.0 µM,92% (active)
same,growth inhibition,[16]; at 100.0 µM,99% (active)
